Screens deposited in PubChem by National Center for Advancing Translational Sciences (NCATS).
The entries come from a sample that favours hits as a whole.
IMPase inh = qHTS Assay for Identifying the Cell-Membrane Permeable IMPase Inhibitors; Inositol monophosphatase 1 (Rattus norvegicus), P97697; CHO-M1 cells, IP1 accumulation, HTRF TR-FRET ratio; inhibition (IP1 accumulation), % at 46.1 µM; 120,000 tested, under 10 active; active means well fitted curve in the direction sought with a large enough effect in the signal ratio, not every such curve was filed as active; inconclusive means small, poorly fitted or top-dose-only effect, or a change in a side signal; inactive means no such curve, though single readings can be large or run the other way; the % refers to the signal ratio;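 further: cells stimulated with carbachol in lithium chloride buffer; higher means more IMPase inhibition seen as more IP1 and lower FRET ratio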
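Measured: the HTRF emission ratio (665/620 nm) plus the 620 nm donor channel, each fitted to the Hill equation to give AC50. Cells were CHO-M1 given compounds up to 46 uM and a 30 min carbachol stimulation at 37C.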
12-hLO inh = qHTS Assay for Inhibitors of 12-hLO (12-human lipoxygenase) | Potency, µM (doses to about 57.1 µM), usual class: inhibitors | 150,000 tested, 0.12% active | purified 12-hLO, xylenol orange hydroperoxide absorbance | AID 1452, 2008; further: nearly all actives have a fitted effect of over 55% in size
Target sequence (P18054 whole entry, looked up): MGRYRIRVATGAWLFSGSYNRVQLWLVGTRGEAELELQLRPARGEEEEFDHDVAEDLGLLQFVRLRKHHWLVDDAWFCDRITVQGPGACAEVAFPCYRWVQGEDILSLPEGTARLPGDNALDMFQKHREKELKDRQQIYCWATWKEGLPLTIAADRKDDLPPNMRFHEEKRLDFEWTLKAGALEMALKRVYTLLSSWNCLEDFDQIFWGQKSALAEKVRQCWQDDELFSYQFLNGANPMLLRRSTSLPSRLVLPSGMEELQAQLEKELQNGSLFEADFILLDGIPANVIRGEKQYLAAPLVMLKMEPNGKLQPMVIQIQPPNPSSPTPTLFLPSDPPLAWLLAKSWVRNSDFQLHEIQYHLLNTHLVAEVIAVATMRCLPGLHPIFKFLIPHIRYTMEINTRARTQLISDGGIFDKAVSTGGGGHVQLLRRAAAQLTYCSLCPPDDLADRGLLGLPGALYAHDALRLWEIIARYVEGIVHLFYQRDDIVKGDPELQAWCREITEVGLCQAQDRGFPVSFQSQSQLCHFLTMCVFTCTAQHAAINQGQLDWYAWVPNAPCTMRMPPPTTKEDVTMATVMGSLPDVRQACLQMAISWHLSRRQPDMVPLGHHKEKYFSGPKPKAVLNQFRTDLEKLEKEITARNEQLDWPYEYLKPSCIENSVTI
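Hydroperoxide output read as Fe(III)-xylenol orange absorbance, 573-to-405 nm ratio, after 30 min reaction with 40 uM arachidonic acid. Enzyme: 150 nM purified human 12hLO, 15 min compound preincubation; 25 mM Hepes pH 7.0, room temperature.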
PNC inhibitor = High Content Assay for Compounds that inhibit the Assembly of the Perinucleolar Compartment | 140,000 tested, 3.1% active | AID 2417, 2010 | activity change (PNC), negative = inhibition, % at 10 µM | PC3M PTB-GFP, PNC prevalence imaging, 16 h; stronger effect = lower value;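 active means readout at or below -70, meaning at least 70% loss of cells showing the perinucleolar compartment, a nuclear body marking cancer cells; inconclusive means readout between -30 and a set limit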
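Compounds are pinned in duplicate onto adhered PC3M cells stably expressing GFP-tagged PTB and incubated 16 h at 37 C. Cells are then fixed, nuclei stained with Hoechst, and PNC-positive cells counted.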
ALOX15B inhib = qHTS Assay for Inhibitors of 15-hLO-2 (15-human lipoxygenase 2) | purified 15hLO-2, xylenol orange hydroperoxide absorbance | Potency, µM (series often up to 57.1 µM), actives largely listed as inhibitors | 110,000 tested, 0.56% active | AID 881, 2007; further: nearly all actives have a fitted effect of over 60% in size
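Read-out: hydroperoxide product oxidises ferrous iron, measured as xylenol orange complex via the 573-to-405 nm absorbance ratio after 30 min. Reaction: 50 nM enzyme, 15 min compound preincubation, 45 uM arachidonic acid, 90 min RT, Hepes pH 7.5 with Triton X-100.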
IMPase Li cell = qHTS Assay for Identifying the Cell-Membrane Permeable IMPase Inhibitors: Potentiation with Lithium. CHO-M1 cells, IP1 TR-FRET (IP-One), carbachol + lithium. Potency, µM (highest dose often 59.4 µM), most hits filed as inhibitors. 210,000 tested, 0.35% active;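 further: IP1 builds up when IMPase is blocked and the TR-FRET signal falls; nearly all actives have a fitted effect of over 50% in size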
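Concentration–response in CHO-M1 cells, lithium-potentiated; 30 min at 37C. IP1 detected by competitive TR-FRET after 10 min lysis at RT. Hill-fitted AC50.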
Numbers stand for hits; n = inactive; u = inconclusive; x = no result shown; [ ] = dose if it differs, or a comment. Unless noted, the call rests on the fitted dose curve; in most records, active means well fitted curve in the direction sought with a large enough effect; inconclusive means small, poorly fitted or top-dose-only effect, or another doubt; inactive means no such curve, though single readings can be large; an effect the other way counts as inactive or inconclusive.

SMILES	IMPase inh	12-hLO inh	PNC inhibitor	ALOX15B inhib	IMPase Li cell
Cn1c(=O)c2c(nc(CN3CCC(C(N)=O)CC3)n2Cc2ccccc2F)n(C)c1=O	n	n	-115.1	n	n
COCCCN1C(=O)C(=O)/C(=C(/O)c2ccc(OC(C)C)c(C)c2)C1c1ccncc1 (stereo not given)	n	n	n	n	10µM
CC[C@H](C)[C@@H](NC(=O)O[C@@H]1Cc2cc(OC)ccc2O[C@H]1c1cccc(OC)c1)C(=O)OC	x	x	x	x	n
COc1cccc(-n2cnnn2)c1	n	n	n	n	n
CS(=O)(=O)Nc1c(O)ccc2c1CCCC2C1=NCCN1 (stereo not given)	x	x	x	x	n
COc1ccc(-n2c(=O)c(-c3ccc(Cl)cc3)nc3cnc(N4CCOCC4)nc32)cc1	x	n	x	n	n
COc1ccc(-c2cc(C(=O)N3CCOCC3)c3cc(C)ccc3n2)cc1	n	n	n	n[2.29 µM]	n
Cc1cc(Br)cc(C)c1OCC(=O)Nc1ccc(S(=O)(=O)Nc2ncccn2)cc1	n	x	x	x	x
O=C(/C=C/c1ccc(O)c(O)c1)OCCc1ccccc1	x	u	x	10µM	n
COCCCN1C(=O)C(=O)/C(=C(/O)c2ccc(OC(C)C)cc2)C1c1cccnc1 (stereo not given)	n	n	n	n	11µM
CCc1nc(NC(C)C)c2oc3ccccc3c2n1	n	n	-94	n	n
COC(=O)C1=C(C(=O)OC)[C@@H]2N(Cc3ccccc3)c3ccccc3[C@@]23C[C@@H](C(=O)OC)N(S(=O)(=O)c2ccc([N+](=O)[O-])cc2)C3=N1	x	n[11.4 µM]	x	x	n
CN1CCN(CC(=O)n2c3c(c4ccccc42)CCCC3)CC1	n	n	u	n	n
COc1cc(Nc2ccccc2Cl)c([N+](=O)[O-])nc1[N+](=O)[O-]	n	n	-92	n	n
CC(C)(C)C(=O)C1C(=O)c2ccccc2C1=O	x	n	x	n	n
CCC1CCC(NC2CCCCNC2=O)CC1 (stereo not given)	n	n	-107	n	n
Cn1c(C(=O)NCc2cccs2)cc2oc3ccccc3c21	n	n	n	n	n
CCc1cccc(NC(=O)CSC2=NS(=O)(=O)c3ccccc32)c1	n	n	n	5.01µM	n
Cn1c(SCC(=O)NCCN2C(=O)CSC2=O)nnc1-c1ccccc1	x	n	-82	x	n
CCOc1ccc(-n2nc3ccc(NC(=O)COc4ccccc4C)cc3n2)cc1	n	x	x	x	x
c1ccc2c(N3CCNCC3)nc(-c3ccoc3)nc2c1	x	n	x	n	n
COc1ccc2c(c1OC)C(=O)N1N=C(c3ccc(Cl)cc3)CC21 (stereo not given)	n	n	-93.0	x	n
CCCOc1ccc(/C(O)=C2/C(=O)C(=O)N(CCCOC)C2c2cccnc2)cc1 (stereo not given)	n	n	n	n	10µM
O=C(O)c1c(-c2ccccc2)oc2ccc(OCc3ccc(Cl)c(Cl)c3)cc12	n	x	x	x	x
O=C(Nc1nccs1)c1cnccn1	n	n	-100	x	n
SMILES	IMPase inh	12-hLO inh	PNC inhibitor	ALOX15B inhib	IMPase Li cell
Cc1ccc(-n2c(=S)[nH]c3c(oc4ccccc43)c2=O)cc1C	u	n	n	x	x
CCCCCCc1cc2cc(-c3nnc(-c4ccccc4O)o3)c(=O)oc2cc1O	n	n	n	25µM	n
CCOC(=O)Nc1sc(C)c(C)c1C(=O)OCC	x	n	n	x	n
CCc1nc(N[C@@H](CC(C)C)C(=O)O)c2oc3ccccc3c2n1	n	n	n	n	n
COc1cc(OC)cc(-c2n[nH]c(=S)n2-c2ccc3c(c2)OCO3)c1	x	n	-104	x	n
CCCCCC(=O)/C=C/C=C\C/C=C\C/C=C\CCCC(=O)O	x	n	x	x	n
CN(C)S(=O)(=O)c1ccc2[nH]cc(/C=C/c3nc4ccccc4c(=O)n3-c3ccccc3)c2c1	n	n	-80	n	n
O=C(COc1ccccc1)Nc1ccccc1NS(=O)(=O)c1cccs1	x	n	-99.7	x	n
